Measurements taken from PubChem BioAssay AID1159580 (chemical genetic matrix, 2015).
“And” between values parts separate entries of the source, which are not always exact repeats. Identical values can stand only once. Among all 5,500 compounds or so, about 2,000 (36%) were called active. Roughly 18% stayed inconclusive and do not appear here. Cut-off read from the data, not from the text of the source: active = normalized growth mostly below about 0.91 (no sharp cut-off); inconclusive = no clear call, values can overlap the other calls; inactive = mostly above about 0.92. Some of the results follow.

Test: chemical genetic growth profiling, strain panel (AID 1159580);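 note: tested at 20 µM; growth read once vehicle control cultures reached saturation at 30 °C; 1 = growth at the plate median or of vehicle wells; lower values mean less growth of the strain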
Details: S. cerevisiae deletion strains, growth OD

O=C(OCc1ccccc1)c1ccccc1
normalized growth (locus YAL021C, strain ccr4, stronger effect = lower value): 1.02 (inactive) | normalized growth (locus YAL026C, strain drs2, stronger effect = lower value): 0.93 (inactive) | normalized growth (locus YAL030W, strain snc1, stronger effect = lower value): 0.967 (inactive) | normalized growth (locus YBL061C, strain skt5, stronger effect = lower value): 0.966 (inactive) | normalized growth (locus YBR009C, strain hhf1, stronger effect = lower value): 0.954 (inactive) | normalized growth (locus YBR021W, strain FUR4, stronger effect = lower value): 1 (inactive) | normalized growth (locus YBR023C, strain chs3, stronger effect = lower value): 0.942 (inactive) | normalized growth (locus YBR171W, strain sec66, stronger effect = lower value): 0.927 (inactive) | normalized growth (locus YBR229C, strain ROT2, stronger effect = lower value): 0.994 (inactive) | normalized growth (locus YBR231C, strain swc5, stronger effect = lower value): 0.995 (inactive) | normalized growth (locus YBR279W, strain paf1, stronger effect = lower value): 0.979 (inactive) | normalized growth (locus YCL011C, strain gbp2, stronger effect = lower value): 0.978 (inactive) | normalized growth (locus YCL016C, strain dcc1, stronger effect = lower value): 0.947 (inactive) | normalized growth (locus YCL029C, strain bik1, stronger effect = lower value): 0.969 (inactive) | normalized growth (locus YCL061C, strain MRC1, stronger effect = lower value): 0.958 (inactive) | normalized growth (locus YCL069W, strain vba3, stronger effect = lower value): 0.966 (inactive) | normalized growth (locus YCR088W, strain abp1, stronger effect = lower value): 0.946 (inactive) | normalized growth (locus YDL005C, strain med2, stronger effect = lower value): 0.981 (inactive) | normalized growth (locus YDL035C, strain GPR1, stronger effect = lower value): 0.961 (inactive) | normalized growth (locus YDL040C, strain nat1, stronger effect = lower value): 0.978 (inactive) | normalized growth (locus YDL074C, strain BRE1, stronger effect = lower value): 0.95 (inactive) | normalized growth (locus YDL101C, strain DUN1, stronger effect = lower value): 0.939 (inactive) | normalized growth (locus YDL134C, strain PPH21, stronger effect = lower value): 0.926 (inactive) | normalized growth (locus YDL185W, strain tfp1, stronger effect = lower value): 0.986 (inactive) | normalized growth (locus YDL192W, strain arf1, stronger effect = lower value): 0.973 (inactive) | normalized growth (locus YDR001C, strain nth1, stronger effect = lower value): 0.943 (inactive) | normalized growth (locus YDR069C, strain doa4, stronger effect = lower value): 1.01 (inactive) | normalized growth (locus YDR101C, strain arx1, stronger effect = lower value): 0.96 (inactive) | normalized growth (locus YDR137W, strain rgp1, stronger effect = lower value): 0.714 (active) | normalized growth (locus YDR159W, strain sac3, stronger effect = lower value): 0.951 (inactive) | normalized growth (locus YDR162C, strain NBP2, stronger effect = lower value): 0.941 (inactive) | normalized growth (locus YDR195W, strain ref2): 1.02 (inactive) | normalized growth (locus YDR297W, strain sur2, stronger effect = lower value): 0.961 (inactive) | normalized growth (locus YDR318W, strain mcm21, stronger effect = lower value): 0.948 (inactive) | normalized growth (locus YDR334W, strain swr1, stronger effect = lower value): 0.977 (inactive) | normalized growth (locus YDR335W, strain msn5, stronger effect = lower value): 0.95 (inactive) | normalized growth (locus YDR388W, stronger effect = lower value): 0.97 (inactive) | normalized growth (locus YDR392W, strain spt3, stronger effect = lower value): 0.764 (inactive) | normalized growth (locus YDR502C, strain sam2, stronger effect = lower value): 0.918 (active) | normalized growth (locus YEL003W, strain gim4, stronger effect = lower value): 0.959 (inactive) | normalized growth (locus YEL037C, strain rad23, stronger effect = lower value): 0.97 (inactive) | normalized growth (locus YEL061C, strain CIN8 (second series), stronger effect = lower value): 0.925 (inactive) | normalized growth (locus YEL061C, strain CIN8, stronger effect = lower value): 0.988 (inactive) | normalized growth (locus YER015W, strain faa2, stronger effect = lower value): 0.966 (inactive) | normalized growth (locus YER016W, strain bim1, stronger effect = lower value): 0.973 (inactive) | normalized growth (locus YER110C, stronger effect = lower value): 0.975 (inactive) | normalized growth (locus YER111C, strain swi4, stronger effect = lower value): 0.957 (inactive) | normalized growth (locus YER155C, strain BEM2 (second series), stronger effect = lower value): 0.716 (active) | normalized growth (locus YER155C, strain BEM2, stronger effect = lower value): 0.98 (inactive) | normalized growth (locus YER167W, strain BCK2, stronger effect = lower value): 0.942 (inactive) | normalized growth (locus YFR010W, strain ubp6, stronger effect = lower value): 1.01 (inactive) | normalized growth (locus YGL078C, strain dbp3, stronger effect = lower value): 0.943 (inactive) | normalized growth (locus YGL086W, strain mad1, stronger effect = lower value): 0.959 (inactive) | normalized growth (locus YGL167C, strain pmr1, stronger effect = lower value): 0.965 (inactive) | normalized growth (locus YGL173C, strain kem1, stronger effect = lower value): 0.927 (inactive) | normalized growth (locus YGL227W, strain vid30, stronger effect = lower value): 0.96 (inactive) | normalized growth (locus YGL240W, strain doc1, stronger effect = lower value): 0.968 (inactive) | normalized growth (locus YGL248W, strain PDE1, stronger effect = lower value): 0.944 (inactive) | normalized growth (locus YGL253W, strain hxk2, stronger effect = lower value): 0.972 (inactive) | normalized growth (locus YGR135W, strain pre9, stronger effect = lower value): 0.949 (inactive) | normalized growth (locus YGR229C, strain SMI1, stronger effect = lower value): 0.852 (inactive) | normalized growth (locus YGR252W, strain gcn5, stronger effect = lower value): 0.923 (inactive) | normalized growth (locus YHR013C, strain ard1, stronger effect = lower value): 1.31 [resistant] (active) | normalized growth (locus YHR027C, strain rpn1, stronger effect = lower value): 0.979 (inactive) | normalized growth (locus YHR030C, strain SLT2, stronger effect = lower value): 0.953 (inactive) and 0.899 (inactive) | normalized growth (locus YHR079C, strain IRE1 (second series), stronger effect = lower value): 0.969 (inactive) | normalized growth (locus YHR079C, strain IRE1, stronger effect = lower value): 0.902 (inactive) | normalized growth (locus YHR094C, strain hxt1, stronger effect = lower value): 0.967 (inactive) | normalized growth (locus YHR129C, strain ARP1, stronger effect = lower value): 0.976 (inactive) | normalized growth (locus YHR142W, strain chs7, stronger effect = lower value): 0.828 (active) | normalized growth (locus YHR200W, strain rpn10, stronger effect = lower value): 0.979 (inactive) | normalized growth (locus YIL066C, strain RNR3, stronger effect = lower value): 0.942 (inactive) | normalized growth (locus YIL073C, strain SPO22, stronger effect = lower value): 0.924 (inactive) | normalized growth (locus YIL125W, strain kgd1, stronger effect = lower value): 0.95 (inactive) | normalized growth (locus YIR030C, strain dcg1, stronger effect = lower value): 0.972 (inactive) | normalized growth (locus YJL092W, strain hpr5, stronger effect = lower value): 0.936 (inactive) | normalized growth (locus YJL095W, strain BCK1 (second series), stronger effect = lower value): 0.959 (inactive) | normalized growth (locus YJL095W, strain BCK1, stronger effect = lower value): 0.789 (active) and 0.886 (inactive) | normalized growth (locus YJL115W, strain asf1, stronger effect = lower value): 0.959 (inactive) | normalized growth (locus YJL129C, strain trk1, stronger effect = lower value): 0.933 (inactive) | normalized growth (locus YJL134W, strain LCB3, stronger effect = lower value): 0.988 (inactive) | normalized growth (locus YJL154C, strain vps35, stronger effect = lower value): 0.96 (inactive) | normalized growth (locus YJL164C, strain tpk1, stronger effect = lower value): 0.922 (inactive) | normalized growth (locus YJL166W, strain qcr8, stronger effect = lower value): 0.941 (inactive) | normalized growth (locus YJL168C, strain set2, stronger effect = lower value): 0.979 (inactive) | normalized growth (locus YJL187C, strain SWE1 (second series), stronger effect = lower value): 0.973 (inactive) | normalized growth (locus YJL187C, strain SWE1, stronger effect = lower value): 0.966 (inactive) | normalized growth (locus YJR043C, strain POL32, stronger effect = lower value): 0.955 (inactive) | normalized growth (locus YJR066W, strain TOR1, stronger effect = lower value): 0.906 (inactive)
